The test system of experiment [1] is Plasmodium falciparum Sir2 (PF13_0152, Sir2A). Briefly: pfSir2 binders on small-molecule microarrays, primary screen, biochemical, small-molecule microarray, 635 nm fluorescence (AID 1098).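 Further: score merges spot fluorescence intensity with its signal-to-noise ratio.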 To be noted: small-molecule microarray binding, fluorescence 635 nm; higher = more signal.
Experiment [2] can be described thus: small-molecule microarray binders of probe aDKK1, primary screen, biochemical, biotinylated probe, 635/667 nm fluorescence (AID 1099).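 Further: score merges 667nm spot fluorescence with signal to noise across triplicate slides; reference of the scale not given here.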 To be noted: higher = more signal.
Experiment [3] is described as follows: small-molecule microarray binders of probe aCHRDL2, primary screen, biochemical, biotinylated probe, 635/667 nm fluorescence (AID 1100). The note with it: higher = more signal.
Experiment [4] is described as follows: splicing luciferase reporter signal modulators, primary screen, spliceosome inhibition project, cell-based, HEK293, splice +/- reporter (AID 1101).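 Further: HEK293 cells carrying a splicing-competent luciferase reporter gene; test concentration not given here.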 To be noted: luminescence, 24 h, higher = more signal, called active from +8 up or from −8 down.
Experiment [5] deals with Fibroblast growth factor 10 (Homo sapiens) (UniProt O15520). The experiment in a line: FGF10 binders on small-molecule microarrays, primary screen, biochemical, small-molecule microarray, 635 nm fluorescence (AID 1102). To be noted: FGF10 binding, fluorescence 635 nm, higher = more signal.
Experiment [6] relates to glycogen synthase kinase-3 (GSK3A per assay name; protocol says GSK3B). Briefly: GSK3 binders on small-molecule microarrays, primary screen, biochemical, small-molecule microarray, 635 nm fluorescence, GSK3A (AID 1103). Further: the record names both GSK3A and GSK3B. To be noted: small-molecule microarray binding, fluorescence 635 nm; higher = more signal.
The target in experiment [7] is Epidermal growth factor receptor (Homo sapiens) (UniProt P00533). Briefly: EGFR binders on small-molecule microarrays, primary screen, biochemical, small-molecule microarray, 635 nm fluorescence (AID 1104).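 Further: score merges 667 nm emission intensity with spot signal to noise over triplicate slides.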 The note with it: EGFR binding, higher = more signal.
Experiment [8] addresses Follistatin-related protein 3 (Homo sapiens) (UniProt O95633). Briefly: FSTL3 binders on small-molecule microarrays, primary screen, biochemical, small-molecule microarray, 635 nm fluorescence (AID 1105).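 Further: score merges emission near 667 nm and signal to noise per printed spot across three slides.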 To be noted: FSTL3 binding, higher = more signal.
The target in experiment [9] is Dickkopf-related protein 1 (Homo sapiens) (UniProt O94907). Briefly: DKK1 binders on small-molecule microarrays, primary screen, biochemical, small-molecule microarray, 635 nm fluorescence scan (AID 1106).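 Further: score merges emission near 667 nm with signal to noise over three replicate slides.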 The note with it: DKK1 binding, higher = more signal.
The test system of experiment [10] is Inhibin beta A chain (activin A). The experiment in a line: INHBA (activin A) binders on microarrays, primary screen, biochemical, small-molecule microarray, 635 nm fluorescence scan (AID 1107).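 Further: mouse activin A protein probed at 4.33 µg/mL on printed slides; score merges bound-protein fluorescence near 667 nm with spot signal-to-noise.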 The note with it: small-molecule microarray binding, higher = more signal.

Calls of active or inactive are those of the source.

Follistatin-related protein 3 (Homo sapiens), sequence (O95633 whole entry, looked up): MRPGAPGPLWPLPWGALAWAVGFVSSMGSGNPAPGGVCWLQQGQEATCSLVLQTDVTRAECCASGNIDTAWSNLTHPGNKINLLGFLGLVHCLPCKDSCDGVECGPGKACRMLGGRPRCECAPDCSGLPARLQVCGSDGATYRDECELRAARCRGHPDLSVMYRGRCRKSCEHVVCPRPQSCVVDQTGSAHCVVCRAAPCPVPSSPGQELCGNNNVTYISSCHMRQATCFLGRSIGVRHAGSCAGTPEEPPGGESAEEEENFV
Epidermal growth factor receptor (Homo sapiens), sequence (P00533 whole entry, looked up): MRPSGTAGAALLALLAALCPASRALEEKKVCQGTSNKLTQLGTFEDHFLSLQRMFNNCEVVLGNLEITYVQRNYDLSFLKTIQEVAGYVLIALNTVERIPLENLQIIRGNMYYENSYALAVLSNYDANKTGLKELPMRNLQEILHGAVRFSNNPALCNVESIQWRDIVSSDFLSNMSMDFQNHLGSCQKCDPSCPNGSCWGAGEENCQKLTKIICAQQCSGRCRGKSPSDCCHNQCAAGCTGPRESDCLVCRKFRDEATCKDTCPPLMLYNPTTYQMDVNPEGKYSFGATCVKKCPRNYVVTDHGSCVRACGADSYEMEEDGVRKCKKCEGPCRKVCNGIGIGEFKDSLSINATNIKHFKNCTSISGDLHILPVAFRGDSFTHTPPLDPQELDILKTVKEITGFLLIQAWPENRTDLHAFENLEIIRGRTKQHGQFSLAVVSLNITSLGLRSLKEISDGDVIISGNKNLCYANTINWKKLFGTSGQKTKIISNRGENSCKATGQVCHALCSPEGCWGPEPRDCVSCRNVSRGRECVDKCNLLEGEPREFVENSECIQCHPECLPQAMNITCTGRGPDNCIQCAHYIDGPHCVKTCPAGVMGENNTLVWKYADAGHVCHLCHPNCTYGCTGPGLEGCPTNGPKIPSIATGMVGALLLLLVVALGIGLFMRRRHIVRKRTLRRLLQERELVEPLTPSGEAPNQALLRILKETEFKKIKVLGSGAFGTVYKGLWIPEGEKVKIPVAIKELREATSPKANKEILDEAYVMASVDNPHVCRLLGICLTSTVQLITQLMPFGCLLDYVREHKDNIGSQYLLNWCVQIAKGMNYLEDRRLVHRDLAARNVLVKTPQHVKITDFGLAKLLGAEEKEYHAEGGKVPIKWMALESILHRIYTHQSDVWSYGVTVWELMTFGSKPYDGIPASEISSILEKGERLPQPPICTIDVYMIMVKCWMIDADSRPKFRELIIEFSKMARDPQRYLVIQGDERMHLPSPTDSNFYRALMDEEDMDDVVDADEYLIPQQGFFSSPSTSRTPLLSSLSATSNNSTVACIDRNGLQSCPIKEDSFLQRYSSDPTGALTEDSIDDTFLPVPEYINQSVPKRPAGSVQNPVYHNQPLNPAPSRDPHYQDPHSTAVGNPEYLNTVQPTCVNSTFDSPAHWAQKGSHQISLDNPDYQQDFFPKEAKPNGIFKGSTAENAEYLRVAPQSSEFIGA
Dickkopf-related protein 1 (Homo sapiens), sequence (O94907 whole entry, looked up): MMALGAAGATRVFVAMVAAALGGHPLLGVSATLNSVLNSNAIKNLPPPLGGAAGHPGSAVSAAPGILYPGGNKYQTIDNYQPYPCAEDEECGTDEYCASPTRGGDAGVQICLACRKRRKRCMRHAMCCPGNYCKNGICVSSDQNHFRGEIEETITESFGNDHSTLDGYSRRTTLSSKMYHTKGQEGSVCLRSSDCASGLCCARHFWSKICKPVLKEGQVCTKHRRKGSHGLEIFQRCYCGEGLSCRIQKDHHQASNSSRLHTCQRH
Fibroblast growth factor 10 (Homo sapiens), sequence (O15520 whole entry, looked up): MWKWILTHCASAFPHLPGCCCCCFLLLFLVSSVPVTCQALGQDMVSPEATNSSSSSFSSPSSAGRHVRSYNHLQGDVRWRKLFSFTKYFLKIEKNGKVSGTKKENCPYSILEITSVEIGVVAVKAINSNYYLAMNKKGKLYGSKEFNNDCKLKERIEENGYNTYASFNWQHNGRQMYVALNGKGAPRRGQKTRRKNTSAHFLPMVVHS

As to `CN(C)C(=O)[C@@]1(Cc2ccccc2)N=C(c2ccc(OCCCO)cc2)O[C@H]1c1ccccc1`, the composite z-score in [1] is 1.46; in experiment [2], 1.26; in experiment [3], 1.24; in [5], 1.2; in experiment [6], 1.18; in experiment [7], -0.591. Besides, the composite z-score in [8] was 0.109; in [9], -0.273; in experiment [10], 0.139. Moreover, in experiment [4], the z-score is -0.24 (inactive).
For `[N-]=[N+]=Nc1ccccc1C[C@]1(C(=O)O)COC(c2ccc(OCCCO)cc2)=N1`, the composite z-score is 1.15 in [1]; 0.336 in experiment [2]; 0.829 in experiment [3]; -0.51 in experiment [5]; -1.1 in experiment [6]; -0.473 in [7]. Besides, the composite z-score in experiment [8] was -0.543; in experiment [9] it was -0.885; in experiment [10], 0.764. The z-score in experiment [4] was -1.08 (inactive).
Regarding `C=CC[C@@H](OC(=O)Nc1ccc(OC)cc1)c1ccc(O)c(F)c1`, the composite z-score in experiment [1] is 1.69; in [2], -0.0015; in experiment [3], 0.74; in experiment [5], -0.549; in experiment [6], -0.363; in experiment [7], -1.2. For the same molecule, the composite z-score is -0.741 in experiment [8], -0.658 in experiment [9] and 0.19 in experiment [10]. Moreover, the z-score in experiment [4] was -1.95 (inactive).
As for `O=C(NCCN1CCOCC1)[C@@H]1c2ccccc2C(=O)N(Cc2ccccc2Cl)[C@H]1c1ccc(CO)cc1`, the composite z-score in [1] is -0.855; in experiment [2] it was -0.633; in experiment [3], -0.803; in experiment [5], -1.16; in experiment [6], -0.52; in experiment [7], -0.494. For the same molecule, the figures for the composite z-score in [8], in [9] and in [10] were 0.0801, -0.569 and 0.823, respectively. For the same molecule, in experiment [4], the z-score is -0.284 (inactive).
Take `C=CCNC(=O)[C@@H]1[C@H]2C(=O)O[C@H](c3ccccc3)[C@H](c3ccccc3)N2[C@H](c2ccc(OCCO)cc2)[C@@]12C(=O)N(C(=O)OCCOC)c1ccc(C#Cc3ccc(OC)cc3)cc12`: the composite z-score amounted to 1.29 in experiment [1]; 0.0181 in experiment [2]; 0.299 in [3]; 0.753 in experiment [5]; 1.27 in experiment [6]; 0.356 in experiment [7]. In addition, the composite z-score in [8] was determined as 1.34; in experiment [9], 0.489; in experiment [10], 0.688. In [4], the z-score was -1.33 (inactive).
For `CO[C@H]1O[C@H](CO)[C@@H](OC(=O)Nc2ccccc2)[C@H](OC(=O)c2cc3ccccc3[nH]2)[C@H]1OC(=O)c1cc2ccccc2[nH]1`, the composite z-score in [1] is 0.494; in experiment [2], 0.576; in experiment [3], 0.759; in [5], 1.35; in experiment [6], 0.126; in experiment [7], -0.551. Further, the figures for the composite z-score in experiment [8], in [9] and in experiment [10] were 0.306, 0.201 and 0.9, respectively. The z-score in experiment [4] is -0.447 (inactive).
Take `C=CCOC(=O)[C@@H]1[C@H]2C(=O)O[C@H](c3ccccc3)[C@H](c3ccccc3)N2[C@H](c2ccc(OCCOC(=O)[C@@H]3C[C@@H]4C(=O)N[C@@H](CCCC[N+](C)(C)C)C(=O)N4[C@@H]3c3ccc(O)cc3)cc2)[C@@]12C(=O)Nc1ccc(I)cc12`: the composite z-score in [1] was 0.822; in [2] it was -0.178; in experiment [3], -0.18; in experiment [5], 1.18; in experiment [6], 1.24; in experiment [7], 0.49. The composite z-score was found to be 1.41 in experiment [8], 0.776 in [9] and 0.192 in experiment [10]. Moreover, the z-score in [4] was 0.527 (inactive).
As for `CCCC[C@@H](O)C1=C(COc2ccccc2)C[C@H]2C(=O)N(Cc3ccccc3)C(=O)[C@H]2[C@H]1CO`, the composite z-score was 0.146 in [1]; -0.302 in experiment [2]; -0.195 in experiment [3]; 0.574 in experiment [5]; -0.0802 in experiment [6]; 0.357 in experiment [7]. Also, the composite z-score in [8] came out at 0.78; in [9] it was 0.638; in experiment [10], 0.526. Moreover, in experiment [4], the z-score is -0.249 (inactive).
`COC(=O)[C@@]1(Cc2ccc(F)cc2)[C@H]2c3cc(C(=O)N(C)C)n(CCc4ccc(OC)c(Br)c4)c3C[C@H]2CN1C(=O)c1ccccc1`: the composite z-score in [1] was 0.514; in experiment [2], 1.1; in experiment [3] it was 0.732; in experiment [5], 0.856; in experiment [6], 0.182; in [7] it was -0.086. For the same molecule, the composite z-score in experiment [8] is 0.145; in [9] it was -0.257; in experiment [10], 1.01. For the same molecule, the z-score in experiment [4] was 1.6 (inactive).
With `C=C[C@@H](CO)N(Cc1ccc(OC)cc1)S(=O)(=O)c1ccc(Br)cc1`, the composite z-score in [1] was -0.36; in [2] it was 0.188; in experiment [3] it was 0.681; in experiment [5] it was 0.0174; in experiment [6], 0.239; in [7], -0.142. Moreover, the figures for the composite z-score in [8], in experiment [9] and in experiment [10] were -0.0506, -0.0478 and 0.0176, respectively. Besides, the z-score in experiment [4] was -1.21 (inactive).
For `CCCC1(C(=O)OC)C=C2C(=C(C)C(=O)C2C)CN1` (stereo not given), the composite z-score in experiment [1] is -0.79; in experiment [2], 0.719; in [3], 0.974; in experiment [5], 0.168; in experiment [6], -0.636; in [7] it was 0.0023. Also, the composite z-score in experiment [8] is -0.105; in experiment [9] it was -0.238; in [10] it was 1.57. The z-score in experiment [4] was 0.888 (inactive).
Regarding `O=C(NCc1ccc(F)cc1)[C@H]1C[C@H]2C(=O)NCC(=O)N2[C@H]1c1ccc(O)cc1`, the composite z-score is 1.01 in [1]; 0.207 in experiment [2]; 0.112 in experiment [3]; 1.37 in [5]; -0.88 in experiment [6]; 0.297 in [7]. In addition, the composite z-score in experiment [8] came out at 0.138; in experiment [9], 0.787; in experiment [10], 0.43. The z-score in experiment [4] is -0.12 (inactive).
On to `COCC(=C=CC[C@H](O)c1ccc(OCCO)cc1)CCO`, for which the composite z-score in experiment [1] was 1.09; in [2], 0.0019; in [3] it was 0.273; in [5] it was 0.4; in experiment [6], 0.42; in [7], -0.211. The composite z-score in experiment [8] stood at 0.593; in experiment [9], 0.0604; in experiment [10] it was 1.43. In addition, the z-score in [4] was -0.51 (inactive).

These data come from PubChem BioAssay.
